Laboratory results reported in PubChem BioAssay (NCI).
About 83,000 compounds went through this panel and 20% of them were active in at least one assay; those are over-represented in the sample as a whole.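 Cells were grown in 96-well plates and exposed to the test compound at a single concentration for 48 hours; results are reported as percent growth, with values below 10 considered active.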 The source made the active and inactive calls.

What was measured:
Experiment in all cases: NCI-60 one-dose screen, 48 h (100 = growth as untreated, 0 = no growth, -100 = all killed)
Settings in all cases: 10 µM unless noted
[1] = test system: T-47D breast
[2] = test system: BT-549 breast
[3] = test system: SW-620 colon
[4] = test system: HCT-116 colon
[5] = test system: HCC-2998 colon
[6] = test system: KM12 colon
[7] = test system: MCF7 breast
[8] = test system: MDA-MB-435 melanoma

Measured: growth

CC(C)C1=NOC(=O)C1=Cc1cn(-c2cccnc2)nc1-c1ccccc1
inactive: [1] 92.6% | [2] 125% | [3] 88.8% | [4] 81.2% | [5] 111% | [6] 102%

COCc1nc2ccccc2[nH]1
inactive: [1] 104% | [2] 164% | [3] 106% | [7] 88.7% | [4] 99.9% | [5] 106% | [6] 106%

COc1ccc(C=C2c3ccccc3-c3ccccc32)cc1
inactive: [1] 46.6% | [3] 19.4% | [7] 13% | [4] 16.9% | [5] 73.6% | [6] 24.8%
active: [8] -10.4%

c1ccc(-c2nnc(-c3c[nH]c4ncccc34)s2)cc1
inactive: [1] 40.5% | [2] 95.3% | [3] 104% | [7] 54.1% | [4] 91% | [5] 111% | [6] 93.2%

O=C(O)CC1CCCCC1c1ccccc1 (centres undefined)
inactive: [1] 104% | [2] 96% | [3] 111% | [4] 98.4% | [5] 106% | [6] 110%

COc1ccc(/C=C/C=C\C(=O)c2ccc(-n3ccnc3)cc2)cc1
active: [4] -76.2%
inactive: [1] 58.1% | [2] 50% | [3] 98.4% | [7] 79.5% | [5] 99.9% | [6] 92.8%

Clc1ccccc1/C=N\Nc1ccccn1
inactive: [1] 62.1% | [2] 114% | [3] 102% | [7] 28.4% | [4] 107% | [5] 111% | [6] 87.2%

O=c1[nH]cnc2c1ccn2C1OC(CO)C(O)C1O (centres undefined)
inactive: [1] 54.1% | [2] 75.8% | [3] 33.5% | [7] 24.9% | [4] 54.9% | [5] 69.3% | [6] 75.1%

COc1cc(/C=C/C(=O)/C=C/c2ccc(-n3ccnc3)cc2)ccc1O
inactive: [1] 58% | [2] 102% | [4] 97.5% | [5] 42.7%
active: [3] 8.7% | [7] 6.22% | [6] -42.4%

CCCCC(CCCCCC(CCCC)C1NC(C)Cc2cc(OC)c(OC)cc21)C1NC(C)Cc2cc(OC)c(OC)cc21 (centres undefined)
active: [1] -76.8% | [8] -73.4% | [3] -80.8% | [7] -95.1% | [4] -97.5% | [5] -97.3% | [6] -94.7%

CCOC(=O)Nc1ccc2c(c1)/C(=N\NC(=S)NC)c1ccccc1-2
inactive: [1] 66.7% | [2] 94% | [3] 93.6% | [7] 74.6% | [5] 88.2% | [6] 71%

COc1cc(Cl)cc(-c2nn(C(=O)NS(=O)(=O)c3ccccc3)cc2-c2ccncc2)c1
inactive: [1] 92.5% | [2] 36.9% | [3] 114% | [7] 99.8% | [4] 93.7% | [6] 102%

CN(C)CCOc1ccc(/C(=C(/CCCl)c2ccccc2)c2ccccc2)cc1
inactive: [1] 25.6% | [2] 46.8% | [3] 15.8%
active: [7] 3.24% | [4] 6.56% | [5] -41.2% | [6] -47.4%

COc1cc2c(=O)[nH]c3cc([N+](=O)[O-])ccc3c2cc1[N+](=O)[O-]
inactive: [1] 49.1% | [2] 50.4% | [3] 35.5% | [7] 16.5% | [4] 21.5% | [5] 62.8% | [6] 53.3%

COc1ncc(-c2ccc3nccc(C#CCCCCC(=O)O)c3c2)cc1NS(=O)(=O)c1ccc(F)cc1F
active: [1] -18.1% | [2] 4.54% | [7] 6.95%
inactive: [3] 50.7% | [5] 29.4% | [6] 41.6%

NS(=O)(=O)c1ccc(CCN2C(=O)/C(=C\c3ccccc3)C=C2c2ccc(Cl)cc2)cc1
inactive: [1] 88.9% | [2] 96.4% | [3] 99.2% | [7] 81.2% | [4] 96.5% | [5] 105% | [6] 99%

O=C(NCCCNC(=O)OCc1ccc2cccc(O)c2n1)OCc1ccc2cccc(O)c2n1
inactive: [1] 49.1% | [8] 18.5% | [7] 19.3% | [5] 85.1% | [6] 53.3%
active: [3] 4.75% | [4] -46.3%

COc1cc2c(c(OC)c1)C1c3cc(OC)ccc3NC(=O)N1CC2 (centres undefined)
inactive: [1] 88.7% | [3] 49.4% | [7] 58.3% | [4] 65.2% | [5] 94% | [6] 49.4%
active: [8] 9.36%

C=CC1=C(C)C2=NC1=CC1=NC(=CC3=C(C)C4=C(O)C(C(=O)O)C(=C5NC(=C2)C(C)C5CCC(=O)O)C4=N3)C(CC)=C1C (centres undefined)
inactive: [1] 123% | [8] 120% | [3] 104% | [7] 113% | [4] 101% | [5] 109% | [6] 105%

O=C1C(Cl)=C(Nc2ccc3cn[nH]c3c2)C(=O)c2ccccc21
inactive: [6] 28%
active: [1] -52.3% | [8] -95% | [3] -86% | [7] -68.3% | [4] -98.6% | [5] -83%

CC1(C(=O)O)CCC(N)(C(=O)O)C1(C)C (centres undefined)
inactive: [1] 98.4% | [8] 115% | [3] 108% | [7] 99.5% | [4] 110% | [5] 120% | [6] 111%

COc1ccc2nc3cc(Cl)ccc3c(Nc3ccc(O)cc3)c2c1
inactive: [1] 80% | [8] 96% | [3] 49.1% | [7] 24.6% | [4] 53.1% | [5] 62.1% | [6] 63.5%

CCCOc1ccc(-c2nc(-c3ccc(N)cc3)cs2)cc1
inactive: [1] 84.9% | [8] 107% | [3] 113% | [7] 86% | [4] 95.5% | [5] 114% | [6] 115%

COc1ccc(/C=C(/C2=NCCN2)n2ccc3ccccc32)cc1
inactive: [1] 86.2% | [8] 89.9% | [3] 87.1% | [7] 83.4% | [4] 83% | [5] 98.5% | [6] 95.8%

NNC(=O)c1ccc(C(=O)NN)cc1
inactive: [1] 133% | [8] 106% | [3] 99.2% | [7] 106% | [4] 108% | [5] 100% | [6] 107%

O=C(CCCSc1nc(-c2ccccc2)cc(-c2ccccc2)n1)NO
active: [1] -2.43% | [7] 9.38% | [4] 9.52%
inactive: [8] 12.3% | [3] 16% | [5] 17.7% | [6] 14.4%

C#CCC(C(=O)OCC)C(=O)OCC
inactive: [1] 114% | [8] 97.8% | [3] 106% | [7] 98% | [4] 105% | [5] 101% | [6] 106%

CCCCCn1sc(=O)n(Cc2ccc(CNC(=O)OCc3ccc4cccc(O)c4n3)cc2)c1=O
active: [1] -47.3% | [8] -70.1% | [3] -48.5% | [7] 0.802% | [4] -76.9% | [5] 5.53%
inactive: [6] 11.8%

Oc1ccc(N=Nc2nccs2)c(O)c1
inactive: [1] 58.1% | [8] 64.4% | [3] 41.3% | [7] 57.1% | [5] 73.4% | [6] 51.7%
active: [4] 5.98%

O=C(Nc1ccc(Cl)c(C(F)(F)F)c1)Nc1ccc(-c2cccnc2)cc1N1CCC(CO)CC1
inactive: [8] 15.5% | [3] 35.5% | [7] 16.2% | [4] 11.8% | [5] 13.9% | [6] 25.7%
active: [1] 5.62%

CC(=O)O.CC(=O)O.O.[Fe]
inactive: [1] 97.7% | [8] 128% | [3] 98.3% | [7] 111% | [4] 108% | [5] 115% | [6] 104%

Nc1cc(Cl)cc2cccnc12
inactive: [1] 112% | [8] 106% | [3] 102% | [7] 95.2% | [4] 109% | [5] 93.5% | [6] 101%

O=C(CCN1CCCCC1)c1ccc2ccccc2c1
inactive: [1] 91% | [8] 110% | [3] 107% | [7] 87.8% | [4] 103% | [5] 109% | [6] 102%

Cc1nc(Cl)c2c(n1)N(C)c1ccc(Cl)cc1C(C)C2 (centres undefined)
inactive: [1] 71% | [8] 85.9% | [3] 86.5% | [7] 95.6% | [4] 80.1% | [5] 98.6% | [6] 92.4%

CC1Cc2c(ncnc2-n2cnc3ccccc32)N(C)c2ccccc21 (centres undefined)
active: [8] -23.7%
inactive: [1] 33.3% | [3] 17.7% | [7] 18.2% | [4] 21.3% | [5] 64.8% | [6] 27.8%

CCCCCCNC(=O)Nc1ncnc2c1ncn2-c1ccccc1
inactive: [1] 66.6% | [8] 102% | [3] 95.9% | [7] 89.4% | [4] 90.2% | [5] 118% | [6] 108%

O=C(Nc1cc(F)cc2cccnc12)c1cnc(N2CCNCC2)cn1
inactive: [1] 18% | [8] 77.3% | [3] 40.9% | [7] 10.2% | [4] 11% | [5] 85.6% | [6] 81.2%
